# Assay outcomes as filed in PubChem.
# The list is not random: actives were taken first. Their share in the collection is about 1.6%.
# KCNQ2 block = inhibitors of rat KCNQ2 potassium channel; O88943; CHO-K1 KCNQ2, FluxOR thallium flux, 20 min; hits give low values; B-score at 10 µM; 310,000 compounds, 1.1% hits; AID 2156;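 active means fluorescence ratio B-score at most minus 3 library SDs, with starting brightness B-score within 2 library SDs, cut at about -5.5 in these data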
# Target sequence (O88943 whole entry, looked up): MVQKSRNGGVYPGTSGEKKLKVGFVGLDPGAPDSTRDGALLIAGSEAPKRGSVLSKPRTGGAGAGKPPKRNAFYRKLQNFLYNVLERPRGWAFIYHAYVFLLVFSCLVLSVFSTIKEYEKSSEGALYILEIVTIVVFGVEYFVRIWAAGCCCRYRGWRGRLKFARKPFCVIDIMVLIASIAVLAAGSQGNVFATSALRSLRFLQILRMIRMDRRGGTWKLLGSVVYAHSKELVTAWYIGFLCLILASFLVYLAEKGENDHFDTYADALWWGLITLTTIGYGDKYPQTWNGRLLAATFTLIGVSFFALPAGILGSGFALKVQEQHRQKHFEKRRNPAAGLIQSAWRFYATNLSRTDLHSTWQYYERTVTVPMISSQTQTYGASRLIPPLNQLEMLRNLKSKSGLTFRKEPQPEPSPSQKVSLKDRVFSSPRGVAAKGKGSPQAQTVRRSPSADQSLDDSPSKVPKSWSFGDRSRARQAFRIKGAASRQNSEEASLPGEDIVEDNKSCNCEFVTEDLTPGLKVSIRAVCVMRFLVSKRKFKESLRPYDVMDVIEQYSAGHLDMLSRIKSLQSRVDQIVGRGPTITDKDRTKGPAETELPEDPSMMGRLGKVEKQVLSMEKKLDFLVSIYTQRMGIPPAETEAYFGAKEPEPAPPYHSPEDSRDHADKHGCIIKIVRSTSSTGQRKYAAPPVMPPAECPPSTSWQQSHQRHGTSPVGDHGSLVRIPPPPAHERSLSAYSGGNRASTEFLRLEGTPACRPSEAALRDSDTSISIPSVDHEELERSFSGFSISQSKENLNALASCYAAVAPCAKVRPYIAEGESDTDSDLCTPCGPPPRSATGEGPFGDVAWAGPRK
# KCNQ2 pot = enhances the rat KCNQ2 potassium channel; O88943; CHO-K1 KCNQ2, FluxOR thallium flux fluorescence; hits give high values; B-score at 10 µM; 310,000 compounds, 0.54% hits; AID 2239;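 active means fluorescence ratio B-score at least 3 SD of library B-scores, with initial fluorescence B-score within 3 of them, cut at about 5.3 in these data; same plate scores as AID 2156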;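 further: B-score of peak minus minimum over baseline fluorescence ratio after K+ and Tl+ stimulus; positive B-score means potentiation of KCNQ2 with more thallium influx and brighter signal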
# KCNQ2 inh conf = confirmation of rat KCNQ2 potassium channel inhibitors; shares compounds with KCNQ2 block; KCNQ2-expressing cells, thallium flux, inhibition; hits give low values; activity change, negative = inhibition, % at 10 µM; 1,000 compounds, 57% hits; AID 493025;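 further: 0% = vehicle wells and values are ratio percent relative to vehicle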
# KCNQ1 spec = selectivity of KCNQ2 inhibitors against human KCNQ1. shares compounds with KCNQ2 block. KCNQ1-expressing cells, FluxOR thallium flux fluorescence; hits give low values. activity change, negative = inhibition, % at 10 µM. 1,000 compounds, 15% hits;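 active means activity change at least 3 SD of negative controls below their mean in both duplicate wells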;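 further: CHO cells stably transfected with KCNQ1 and depolarized by potassium stimulus; peak minus minimum fluorescence over baseline after thallium addition; 0% = vehicle negative control and -100% = blank without thallium stimulus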
# CHO parental ctr = counter-screen for KCNQ2 inhibitors: effect in parental CHO cells; shares compounds with KCNQ2 block; thallium flux counter-screen; hits give low values; activity change, % at 10 µM; 1,000 compounds, 14% hits;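 further: 0% = vehicle negative controls with stimulus buffer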
# KCNQ2 patch conf = confirmation of rat KCNQ2 potassium channel inhibitors | shares compounds with KCNQ2 block | KCNQ2-expressing cells, automated patch clamp current | calls only at 10 µM | 550 compounds, 49% hits
# The depositor's hits bear a star; i = inactive; nt = no result given; + = active, no number. Unless noted, how the calls were made is not given here.
SMILES,KCNQ2 block,KCNQ2 pot,KCNQ2 inh conf,KCNQ1 spec,CHO parental ctr,others
COc1cccc(OC)c1NC(=O)C1CCCN1C(=O)Nc1cccc(Cl)c1 (stereo not given),i,nt,nt,nt,nt,
CC(=O)N1CCN(C(=O)c2cccc(S(=O)(=O)NCc3ccccc3)c2)CC1,i,nt,nt,nt,nt,
NC(=NC(=O)c1ccc(Cl)cc1)N1N=CCC1c1ccccc1 (stereo not given),i,nt,nt,nt,nt,
CCOc1ccc(C(=O)Nc2cccc(-c3nc4cccnc4o3)c2)cc1Cl,-10*,-10,i,i,i,
CCOc1ccc(N(CC(=O)N2CCN(Cc3ccccc3)CC2)S(C)(=O)=O)cc1,i,0.74,nt,nt,nt,
Cc1csc2nc(CSc3ccc(Cl)cc3)cn12,-11*,-11,-38%*,-43%*,-35%*,KCNQ2 patch conf=+
COc1ccc(Nc2nc(C(=O)NCc3ccco3)cs2)cc1,i,nt,nt,nt,nt,
O=[N+]([O-])c1ccc(N2CCOCC2)cc1O,i,1.1,nt,nt,nt,
COc1ccc(N2CCN(C(=O)c3cn(CC4CCCCC4)nn3)CC2)cc1,i,1.1,nt,nt,nt,
COc1cc(C(=O)Nc2c(C)cc(C)cc2C)c(Br)c(OC)c1OC,-8.8*,-8.8,i,i,i,
O=C1/C(=C\c2ccc(O)c(O)c2)N=C2CCCCCN12,i,0.02,nt,nt,nt,
Cc1cc(Cl)ccc1OC(C)C(=O)NCCCCc1ccccc1 (stereo not given),-7.3*,-7.3,-32%*,i,i,KCNQ2 patch conf=+
c1ccc2c(Nc3nc4c(s3)CCCC4)cccc2c1,-7.4*,-7.4,nt,nt,nt,
CN(C(=O)c1ccc(N2CCCCC2)c([N+](=O)[O-])c1)C1(C)CCS(=O)(=O)C1 (stereo not given),i,0.2,nt,nt,nt,
Cc1cc(C)c(S(=O)(=O)Nc2ccc(Cl)cn2)c(C)c1,i,nt,nt,nt,nt,
COCCCn1c(SCC(=O)Nc2ccc(NC(C)=O)cc2)nc2sc3c(c2c1=O)CCC3,i,nt,nt,nt,nt,
CC1=NNC(=O)C1CCC(=O)N/N=C/C=C/c1ccccc1 (stereo not given),i,0.85,nt,nt,nt,
COC(=O)c1cn(NC(=O)Cc2cccc(C(F)(F)F)c2)c(=O)c2ccccc12,i,3.5,nt,nt,nt,
O=C(Cc1sc(-c2ccccc2)nc1-c1ccccc1)Nc1ccccc1,i,0.16,nt,nt,nt,
O=S(=O)(c1ccc2nc(N3CCN(c4ccccc4)CC3)ccc2c1)N1CCCCC1,i,0.04,nt,nt,nt,
CN(C)S(=O)(=O)c1ccc(N2CCCC2)c(C(=O)Nc2ccc(C(N)=O)cc2)c1,i,nt,nt,nt,nt,
COc1ccccc1NC(=O)C(C)OC(=O)/C(=C/c1ccccc1)NC(C)=O (stereo not given),i,nt,nt,nt,nt,
O=C(OCC(=O)N(CCc1ccccc1)Cc1ccccc1)c1ccccc1O,-7.2*,-7.2,i,i,i,
CC(=O)N1N=C(c2ccco2)CC1c1ccc(Cl)o1 (stereo not given),i,1,nt,nt,nt,
CCn1c(SCC(=O)N(C)Cc2ccc(OC)c(F)c2)nc2cc(S(N)(=O)=O)ccc21,i,1,nt,nt,nt,
SMILES,KCNQ2 block,KCNQ2 pot,KCNQ2 inh conf,KCNQ1 spec,CHO parental ctr,others
O=C(NCc1cccnc1)Nc1cccc(C(F)(F)F)c1,i,1.4,nt,nt,nt,
CCOC(=O)c1c(NC(=S)Nc2ccc(OC)cc2)sc2c1CCC2,i,nt,nt,nt,nt,
COc1ccccc1OCCCCn1c(C(C)O)nc2ccccc21 (stereo not given),i,0.34,nt,nt,nt,
O=C(CN1C(=O)NC2(CCCCCCC2)C1=O)NC1CCCc2ccccc21 (stereo not given),-7.5*,-7.5,-19%*,i,i,KCNQ2 patch conf=+
Cc1ccccc1C(=O)Oc1cccc(Nc2ncnc3ccccc23)c1,-9.6*,-9.6,i,i,i,
Cc1cc(C)c(OCC(=O)OC(C)C(=O)N2CCc3ccccc32)c(C)c1 (stereo not given),i,nt,nt,nt,nt,
O=C(CCC1CCN(C(=O)c2ccco2)CC1)NCc1ccc(F)cc1,i,nt,nt,nt,nt,
CCOc1ccccc1NC(=O)C(OC(=O)c1ccccc1O)c1ccccc1 (stereo not given),i,nt,nt,nt,nt,
O=C(O)CCCCCNC(=O)c1cccc(Br)c1,i,nt,nt,nt,nt,
COC(=O)c1ccc(C(=O)OC)c(NC(=O)COC(=O)CC2CC3CCC2C3)c1 (stereo not given),-11*,-11,i,i,i,
O=[N+]([O-])c1ccc(/C=N/Nc2nc(N3CCCCC3)nc(N3CCCCC3)n2)cc1,i,nt,nt,nt,nt,
O=C(COc1ccc(C(=O)O)cc1)Nc1cccc(C(F)(F)F)c1,i,0.74,nt,nt,nt,
Cc1ccc(-c2cc(C(=O)NCc3cnn(C)c3C)c3cc(Br)ccc3n2)cc1,-9.2*,-9.2,-34%*,i,i,KCNQ2 patch conf=+
N#CC(C#N)=C1C=CC=CN1/C(=C\c1ccccc1)C(=O)c1cccs1,-10*,-10,i,i,i,
CC(/C=N/Nc1nc(N2CCCCC2)nc(N2CCCCC2)n1)=C\c1ccccc1,-8.2*,-8.2,-34%*,-34%*,-26%*,KCNQ2 patch conf=i
Cc1cc(C)n(-c2ccc(C(=O)Nc3ccc(C)c(S(=O)(=O)N4CCOCC4)c3)cc2)n1,i,0.23,nt,nt,nt,
COc1ccccc1C(CC(=O)O)NS(=O)(=O)c1ccc2c(c1)N(C(C)=O)CC(C)O2 (stereo not given),i,nt,nt,nt,nt,
Cc1ccc(C(CCN(Cc2ccccc2)C(=O)c2ccco2)c2ccco2)cc1 (stereo not given),-8*,-8,-27%*,i,i,KCNQ2 patch conf=i
CN(CCCN1CCOCC1)C(=O)c1cc(COc2cccc(C(F)(F)F)c2)on1,i,nt,nt,nt,nt,
CC1CCN(S(=O)(=O)c2ccc3c(c2)N(C)C(=O)CC(=O)N3C)CC1,i,1.2,nt,nt,nt,
C=C[C@]1(C)C=C2CCC3[C@](C)(CCC[C@@]3(C)C(=O)O)C2CC1 (stereo not given in full),i,nt,nt,nt,nt,
CC(C)(C)n1nnnc1C(c1cccs1)N(Cc1ccc(Cl)cc1)CC1CCCO1 (stereo not given),-9.9*,-9.9,i,i,i,
Cn1c(-c2ccc3c(c2)OCO3)cnc1NCc1cccc(Cl)c1,-9*,-9,i,i,i,
Clc1ccc(COn2c(-c3ccccc3)nc3ccccc32)cc1,-14*,-14,i,i,i,
C=CCn1c(SCC(=O)Nc2cccc(S(=O)(=O)N(C)c3ccccc3)c2)nnc1C1CC1,i,2.3,nt,nt,nt,
SMILES,KCNQ2 block,KCNQ2 pot,KCNQ2 inh conf,KCNQ1 spec,CHO parental ctr,others
CCn1c(COc2cccc3ccccc23)nnc1SCC(=O)OC1CCCCC1,-8.6*,-8.6,i,i,i,
Cc1ccc(C(=O)NCC(=O)N(C)CC(=O)Nc2c(Cl)cccc2Cl)s1,i,nt,nt,nt,nt,
CCCCOc1ccc(C(=O)NCC(=O)N2CCN(C(=O)c3ccco3)CC2)cc1,i,nt,nt,nt,nt,
Cc1ccc(C(=O)N2CCN(Cc3ccc4c(c3)OCO4)CC2)o1,i,0.38,nt,nt,nt,
CN(C)C(CNC(=O)c1ccc(-c2ccccc2)cc1)c1ccccc1 (stereo not given),-6.6*,-6.6,i,i,i,
CC(=O)Oc1ccc(N(C(C)=O)S(=O)(=O)c2ccc(C)cc2)c2ccccc12,i,1.1,nt,nt,nt,
Cc1nc(C)n(C(C)CNC(=O)c2cccc(Br)c2)n1 (stereo not given),i,0.12,nt,nt,nt,
